Test [1] addresses Voltage-gated inwardly rectifying potassium channel KCNH2 (Homo sapiens) (UniProt Q12809). Description: qHTS Assay for Small Molecule Inhibitors of the Human hERG Channel Activity (AID 588834).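 Note: lower thallium flux fluorescence means stronger hERG block; nearly all actives have a fitted effect of over 50% in size.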 Note: potency is the fitted concentration of half-maximal effect. In outline: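 U2OS cells BacMam-transduced with hERG, 2000 cells/well, compound ~10 min at 37 °C before stimulation buffer. FluxOR thallium flux fluorescence read kinetically on FDSS; decrease indicates block; AC50 from Hill fits.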

In test [2] the target is Peroxisome proliferator-activated receptor gamma (Homo sapiens) (UniProt P37231). Briefly: qHTS assay for small molecule antagonists of peroxisome proliferator-activated receptor gamma signaling (AID 588537; active = well fitted inhibition curve with a large enough effect in the signal ratio, with a control signal flat, not every such curve was filed as active; the % refers to the signal ratio; note: potency is the fitted concentration of half-maximal effect). In outline: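 PPARγ-UAS-bla HEK293 cells (3000/well) in 1% charcoal/dextran-stripped FBS are treated with compound, then stimulated with 50 nM rosiglitazone for 16 h at 37 °C. Read-out is CCF4 β-lactamase fluorescence after 2 h at RT. IC50 comes from Hill fits normalised to rosiglitazone and DMSO.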
(Quantitative high-throughput screening tests each substance at several concentrations.)

For test [3], the target named is Vitamin D3 receptor (Homo sapiens) (UniProt P11473). Description: qHTS assay for small molecule antagonists of vitamin D receptor signaling (AID 588541; calls by dose curve;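 note: receptor activated by calcitriol during compound treatment; series mostly up to about 77 µM; % is set by controls: 0 for no effect and ±100 for the full control effect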). In outline:
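VDR-UAS-bla HEK293T cells in 2% charcoal-stripped FBS were stimulated with 1-alpha,25-dihydroxyvitamin D3 (3 nM final) plus compound for 16 h at 37 C. The beta-lactamase CCF4 readout was normalized to 50 nM agonist and DMSO, and Hill fits gave IC50.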

Test [4] has the same target. Briefly: qHTS assay for small molecule agonists of vitamin D receptor signaling (AID 588543; calls by dose curve;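 note: 0% = DMSO basal and 100% = reference agonist control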). In outline:
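VDR-UAS-bla HEK293T cells, 2000/well, 2% charcoal-stripped FBS; compound titration 16 h at 37 C; CCF4 beta-lactamase ratio read. Normalized to 50 nM 1-alpha,25-dihydroxyvitamin D3 (100%) and DMSO; Hill fit gives EC50, efficacy.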

The nature of test [5]: qHTS assay for small molecule agonists of retinoid X receptor alpha signaling (AID 588544; calls by dose curve). The following applies: HEK293T RXRa-UAS-bla, beta-lactamase reporter, 18 h; 530 nm emission.
The target of test [6] is Retinoic acid receptor RXR-alpha (Homo sapiens) (UniProt P19793). The test is described as above.
The target in test [7] is Thyroid hormone receptor beta (Homo sapiens) (UniProt P10828). Description: qHTS assay for small molecule agonists of thyroid hormone receptor beta signaling (AID 588545; calls by dose curve;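 note: 0% = DMSO only and 100% = 10 nM T3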). In a few lines:
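Stimulation of a TR-driven beta-lactamase reporter was quantified in GripTite HEK 293 cells. Compound series ran for 18 hrs; curves were normalized to T3 and DMSO controls and fitted to yield EC50.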

For test [8] the target is unchanged. Briefly: qHTS assay for small molecule antagonists of thyroid hormone receptor beta signaling (AID 588547; active = well fitted inhibition curve with a large enough effect in the signal ratio, with a control signal flat, not every such curve was filed as active; the % refers to the signal ratio;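 note: cells stimulated with 0.4 nM T3 agonist during compound exposure; series mostly up to about 77 µM; % is set by controls: 0 for no effect and ±100 for the full control effect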). The following applies: TR-UAS-bla HEK293, beta-lactamase ratio, antagonist mode, 18 h. In a few lines: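 TR-UAS-bla GripTite HEK293 cells in 2% charcoal/dextran FBS medium; compounds 0.59 nM to 92 uM with T3 at 0.4nM final, 18 h at 37 C. Beta-lactamase read by CCF4 fluorescence (460/530 nm); Hill fits gave IC50 and efficacy.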

Test [9] concerns the target Luciferin 4-monooxygenase (Photinus pyralis) (UniProt P08659). Description: Biochemical firefly luciferase enzyme assay for NPC (AID 624030).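 Note: purified P. pyralis luciferase at 10 nM with luciferin and ATP substrate; series mostly up to about 59 µM; 0% = DMSO and -100% = full luciferase inhibition by PTC124 control; nearly all actives have a fitted effect of over 70% in size.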 In outline:
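Purified P. pyralis luciferase at 10 nM in 50 mM Tris Acetate (final), luminescence read within 5 minutes of enzyme addition to compounds. Activity normalised to PTC124 versus DMSO; concentration-response curves classed by r2, magnitude and activity.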

For test [10], the target named is Peroxisome proliferator-activated receptor gamma (Homo sapiens) (UniProt P37231). Briefly: qHTS assay for small molecule agonists of peroxisome proliferator-activated receptor gamma signaling (AID 588536; active = well fitted curve in the direction sought with a large enough effect in the signal ratio, with a control signal flat, not every such curve was filed as active; the % refers to the signal ratio;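 note: 0% = DMSO basal wells and 100% = rosiglitazone at 2 µM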). In outline:
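Test agents, titrated, stimulated HEK293 UAS-bla cells overnight (16 h, 37 C). Substrate CCF4 was then added for two hours at room temperature before fluorescence reading.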

Test [11] in a line: qHTS assay for small molecule antagonists of retinoid X receptor alpha signaling (AID 588546; active = well fitted inhibition curve with a large enough effect in the signal ratio, with a control signal flat, not every such curve was filed as active; the % refers to the signal ratio;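 note: cells stimulated with 9-cis-retinoic acid as agonist; % is set by controls: 0 for no effect and ±100 for the full control effect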). The following applies: HEK293T RXRa-UAS-bla, beta-lactamase ratio, antagonist mode; measured here: W530 green channel, cytotoxicity proxy. In a few lines: (§1)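 Beta-lactamase reporter inhibition, read as CCF4 fluorescence ratio (ex 405, em 460/530 nm) after 2 h at RT. HEK293T UAS-bla cells, 2500/well, were stimulated with 9-cis-RA at 500 or 100 nM final alongside test compound for 18 h at 37 C.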

In test [12] the target is Retinoic acid receptor RXR-alpha (Homo sapiens) (UniProt P19793). The description is as above. As to conditions: HEK293T RXRa-UAS-bla, beta-lactamase ratio, antagonist mode. In a few lines: as §1
Test [13] is described as follows: S16 Schwann cell viability assay (CellTiter-Glo assay) (AID 624031).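 Note: native untransfected S16 rat Schwann cells; cellular ATP luminescence as a viability measure; series mostly up to about 58 µM; plate controls were DMSO-treated cells for no effect and cell-free wells for full effect; nearly all actives have a fitted effect of over 70% in size.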 In a few lines: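 Following overnight culture in 10% FBS DMEM, parental S16 rat Schwann cells are dosed for 24 h at 37 °C. Viability is read as CellTiter-Glo luminescence and expressed as % activity relative to DMSO (0%) and no-cell wells.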
A short description of test [14]: S16 Schwann cell PMP22 intronic element firefly luciferase assay (AID 624032).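 Note: series mostly up to about 58 µM; plate controls were DMSO for no effect and PTC124 positive control mean for full effect; nearly all actives have a fitted effect of over 30% in size.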 In a few lines: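 Rat S16 Schwann cells stably carrying firefly luciferase driven by a PMP22 intronic element, in 10% FBS, treated 24 h at 37 C. ONE-Glo luminescence normalized to PTC124 control and DMSO (0%); curves classed by r2, magnitude and activity.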

“And” between values parts separate entries of the source, which are not always exact repeats. Equal entries are not always repeated. Records with an inconclusive call do not appear. The source made the active and inactive calls. Unless noted, calls come from the whole dose curve; as a rule, active = well fitted curve in the direction sought with a large enough effect; inconclusive = small, poorly fitted or top-dose-only effect, or another doubt; inactive = no such curve, though single readings can be large; an effect the other way counts as inactive or inconclusive.

Consider 30 compounds from PubChem BioAssay (NCATS).

Retinoic acid receptor RXR-alpha (Homo sapiens), sequence (P19793 whole entry, looked up): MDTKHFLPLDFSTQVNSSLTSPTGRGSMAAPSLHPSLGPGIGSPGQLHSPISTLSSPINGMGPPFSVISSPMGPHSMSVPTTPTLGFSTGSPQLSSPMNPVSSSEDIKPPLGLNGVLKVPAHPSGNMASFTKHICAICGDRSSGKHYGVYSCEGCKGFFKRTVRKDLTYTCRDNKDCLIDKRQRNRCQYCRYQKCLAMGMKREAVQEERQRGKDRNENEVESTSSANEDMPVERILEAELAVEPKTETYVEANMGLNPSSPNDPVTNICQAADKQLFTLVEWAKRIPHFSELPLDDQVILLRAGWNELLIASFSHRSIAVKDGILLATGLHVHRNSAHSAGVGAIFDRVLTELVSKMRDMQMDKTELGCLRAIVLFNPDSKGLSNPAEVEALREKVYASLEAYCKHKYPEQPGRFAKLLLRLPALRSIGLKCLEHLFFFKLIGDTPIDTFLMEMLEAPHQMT
Luciferin 4-monooxygenase (Photinus pyralis), sequence (P08659 whole entry, looked up): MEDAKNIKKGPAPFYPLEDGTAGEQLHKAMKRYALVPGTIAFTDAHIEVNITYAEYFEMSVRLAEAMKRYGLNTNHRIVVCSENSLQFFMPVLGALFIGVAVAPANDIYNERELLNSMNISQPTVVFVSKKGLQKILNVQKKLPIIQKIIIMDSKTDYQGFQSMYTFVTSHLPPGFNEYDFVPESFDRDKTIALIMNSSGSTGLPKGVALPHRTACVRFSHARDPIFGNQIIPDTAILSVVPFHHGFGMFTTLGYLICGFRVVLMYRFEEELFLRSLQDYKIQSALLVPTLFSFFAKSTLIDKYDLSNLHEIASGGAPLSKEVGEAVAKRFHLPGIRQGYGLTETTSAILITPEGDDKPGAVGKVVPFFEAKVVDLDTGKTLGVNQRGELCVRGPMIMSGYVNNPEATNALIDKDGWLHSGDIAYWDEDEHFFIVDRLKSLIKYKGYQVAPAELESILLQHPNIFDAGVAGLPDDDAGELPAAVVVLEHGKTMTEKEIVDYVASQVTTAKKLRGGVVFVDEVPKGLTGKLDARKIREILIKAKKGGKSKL
Voltage-gated inwardly rectifying potassium channel KCNH2 (Homo sapiens), sequence (Q12809 whole entry, looked up): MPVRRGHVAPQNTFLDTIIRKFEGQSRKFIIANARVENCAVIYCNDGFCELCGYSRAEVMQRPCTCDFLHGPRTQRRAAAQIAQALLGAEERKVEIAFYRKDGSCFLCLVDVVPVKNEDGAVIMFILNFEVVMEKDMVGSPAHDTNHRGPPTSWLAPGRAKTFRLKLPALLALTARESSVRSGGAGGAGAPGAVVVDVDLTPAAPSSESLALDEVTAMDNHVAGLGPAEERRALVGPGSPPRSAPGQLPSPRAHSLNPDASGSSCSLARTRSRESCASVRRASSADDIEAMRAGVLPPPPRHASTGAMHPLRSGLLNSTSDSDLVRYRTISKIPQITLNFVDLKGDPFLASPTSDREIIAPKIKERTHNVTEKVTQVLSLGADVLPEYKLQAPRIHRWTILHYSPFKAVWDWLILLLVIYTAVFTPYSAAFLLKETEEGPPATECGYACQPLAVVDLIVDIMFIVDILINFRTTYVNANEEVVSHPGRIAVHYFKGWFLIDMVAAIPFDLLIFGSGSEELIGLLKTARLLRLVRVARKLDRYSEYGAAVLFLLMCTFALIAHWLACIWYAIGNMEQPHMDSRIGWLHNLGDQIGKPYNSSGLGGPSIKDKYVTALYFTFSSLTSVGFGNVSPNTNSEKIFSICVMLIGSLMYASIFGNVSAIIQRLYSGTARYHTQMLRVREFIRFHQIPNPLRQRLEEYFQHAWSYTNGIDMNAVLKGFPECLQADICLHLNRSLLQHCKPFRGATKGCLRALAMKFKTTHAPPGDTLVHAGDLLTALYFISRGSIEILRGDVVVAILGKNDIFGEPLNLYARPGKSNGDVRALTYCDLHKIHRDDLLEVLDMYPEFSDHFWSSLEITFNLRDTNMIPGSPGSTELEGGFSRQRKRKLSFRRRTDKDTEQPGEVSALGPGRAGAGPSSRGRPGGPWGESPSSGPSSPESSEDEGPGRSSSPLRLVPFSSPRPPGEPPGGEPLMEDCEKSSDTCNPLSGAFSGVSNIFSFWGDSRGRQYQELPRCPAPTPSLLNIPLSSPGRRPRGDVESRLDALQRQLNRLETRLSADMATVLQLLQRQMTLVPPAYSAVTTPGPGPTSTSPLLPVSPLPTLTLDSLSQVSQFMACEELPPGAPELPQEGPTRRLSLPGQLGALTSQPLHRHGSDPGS
Vitamin D3 receptor (Homo sapiens), sequence (P11473 whole entry, looked up): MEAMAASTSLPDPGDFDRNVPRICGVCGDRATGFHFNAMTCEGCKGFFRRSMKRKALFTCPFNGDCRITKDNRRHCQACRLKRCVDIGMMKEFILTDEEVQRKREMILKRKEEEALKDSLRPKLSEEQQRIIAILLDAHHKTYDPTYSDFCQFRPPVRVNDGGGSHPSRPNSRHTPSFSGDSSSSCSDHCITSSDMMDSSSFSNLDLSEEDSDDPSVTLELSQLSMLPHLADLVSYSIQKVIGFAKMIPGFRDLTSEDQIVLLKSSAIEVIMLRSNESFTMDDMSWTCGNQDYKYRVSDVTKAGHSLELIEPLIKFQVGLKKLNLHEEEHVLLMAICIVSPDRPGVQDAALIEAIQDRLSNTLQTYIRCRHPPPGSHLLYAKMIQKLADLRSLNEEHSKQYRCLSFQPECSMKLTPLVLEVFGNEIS
Peroxisome proliferator-activated receptor gamma (Homo sapiens), sequence (P37231 whole entry, looked up): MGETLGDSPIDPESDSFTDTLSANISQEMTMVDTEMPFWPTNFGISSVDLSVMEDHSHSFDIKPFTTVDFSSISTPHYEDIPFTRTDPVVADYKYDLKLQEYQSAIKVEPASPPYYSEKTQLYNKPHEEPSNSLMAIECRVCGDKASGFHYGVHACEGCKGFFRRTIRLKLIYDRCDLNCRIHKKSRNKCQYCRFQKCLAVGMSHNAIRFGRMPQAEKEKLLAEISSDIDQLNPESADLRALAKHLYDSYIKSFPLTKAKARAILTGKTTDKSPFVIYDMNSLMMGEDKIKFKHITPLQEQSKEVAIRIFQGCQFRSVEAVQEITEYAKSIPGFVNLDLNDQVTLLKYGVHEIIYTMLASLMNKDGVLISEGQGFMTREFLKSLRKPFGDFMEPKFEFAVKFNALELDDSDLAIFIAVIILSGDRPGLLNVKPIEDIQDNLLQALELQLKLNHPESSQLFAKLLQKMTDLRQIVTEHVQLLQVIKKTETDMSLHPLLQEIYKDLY
Thyroid hormone receptor beta (Homo sapiens), sequence (P10828 whole entry, looked up): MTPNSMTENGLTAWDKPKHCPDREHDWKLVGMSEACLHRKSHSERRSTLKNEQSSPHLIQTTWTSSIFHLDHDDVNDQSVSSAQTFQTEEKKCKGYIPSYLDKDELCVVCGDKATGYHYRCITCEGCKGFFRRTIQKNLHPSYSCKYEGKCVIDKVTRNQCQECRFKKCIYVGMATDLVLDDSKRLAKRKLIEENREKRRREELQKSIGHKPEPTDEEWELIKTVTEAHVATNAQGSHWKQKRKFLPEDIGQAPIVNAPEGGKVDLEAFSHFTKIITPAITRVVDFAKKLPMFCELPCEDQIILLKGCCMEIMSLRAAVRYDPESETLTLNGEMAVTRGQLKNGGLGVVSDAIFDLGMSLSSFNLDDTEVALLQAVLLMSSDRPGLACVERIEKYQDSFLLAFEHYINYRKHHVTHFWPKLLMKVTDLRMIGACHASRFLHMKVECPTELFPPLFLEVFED

Turning to `C[C@]12CCC3C(CC[C@H]4C[C@H](O)CC[C@]34C)C1CC[C@@H]2C(=O)CO` (stereo partly drawn), the Potency entry in test [1] was “inactive”.
In the case of `CS(=N)(=O)CC[C@H](N)C(=O)O` (stereo partly drawn), in test [1], the Potency entry was “inactive”.
On the same count and under the same terms, the result for `NCc1cc(=O)[nH]o1` reads “inactive”; that for `CNCCc1c[nH]c2ccc(O)cc12`, “inactive”; that for `Oc1ccc2c3c1O[C@H]1c4[nH]c5c(c4C[C@@]4(O)[C@@H](C2)N(CC2CC2)CC[C@]314)C[C@@]1(O)[C@H]2Cc3ccc(O)c4c3[C@@]1(CCN2CC1CC1)[C@H]5O4`, “inactive”.
The same measure, in the same setting: the result for `C[N+]1(C)C2CCC1CC(OC(=O)C(CO)c1ccccc1)C2` (stereo not drawn) reads “inactive”.
Turning to `c1ccc(CCCN2CCN(CCOC(c3ccccc3)c3ccccc3)CC2)cc1`, the Potency in [1] is 0.501 µM (active).
On the same count and under the same terms, the result for `CCCN(CCC)[C@@H]1CCc2ccc(O)cc2C1` reads 2.51 µM (active).
Regarding `O=[N+]([O-])c1c2ccccc2cc2ccccc12`, the Potency in test [2] is 31.6 µM (active). The Potency result in [3], in test [6], in test [1] and in test [9] was “inactive” each time. The result in test [4] and in [7] was inactive. In addition, the max response in test [5] came out at 3.63%. In addition, the activity change % (negative = inhibition) in test [8] is 0.364% (inactive).
`COC(C)(C)CCCC(C)C/C=C/C(C)=C/C(=O)OC(C)C` (stereo not drawn): the call in test [10] and in test [7] was inactive. Besides, the max response in [5] was 13.2%; in test [11] it was 2.28% and 4.86%; in test [12], -11.7% (inactive) and -5.86% (inactive). Further, the Potency result in test [6], in test [1], in [9] and in test [13] was “inactive” each time. In addition, the activity change % (negative = inhibition) in test [8] is -7.54% (inactive) and 20% (inactive).
On to `c1ccc2sc(C3(N4CCCCC4)CCCCC3)cc2c1`, for which, in [1], the Potency is 2.82 µM (active).
Regarding `Cn1cnc(CCN)c1`, the Potency result in test [1] is “inactive”.
On to `CC(C)(O)C(=O)Nc1ccc([N+](=O)[O-])c(C(F)(F)F)c1`, for which the call in [4] and in test [7] was inactive. Besides, the max response is 11.6% in test [5], 15.1% in [11] and -2.4% (inactive) in test [12]. Further, the Potency entry in [6] and in test [1] was “inactive” throughout. Further, the activity change % (negative = inhibition) in [8] was 23.5% (inactive).
Regarding `O=C1CCCN1CC#CCN1CCCC1`, the Potency entry in [1] was “inactive”.
Turning to `Cc1nc(-c2ccc(-c3ccc(C(=O)N4CCc5cc6c(cc54)C4(CCN(C)CC4)CO6)cc3)c(C)c2)no1`, the Potency in test [1] was 7.94 µM (active).
The same measure, in the same setting: the result for `Clc1ccc(C(c2ccc(Cl)cc2)n2cc[n+](CC(OCc3ccc(Cl)cc3Cl)c3ccc(Cl)cc3Cl)c2)cc1` (stereo not drawn) reads 11.2 µM (active); that for `S=C(NC1CCCCC1)N1CCC(c2cnc[nH]2)CC1`, “inactive”.
For `CC(Cc1ccc(O)cc1)NCC(O)c1cc(O)cc(O)c1` (stereo not drawn), the Potency result in [1] was “inactive”.
For `Cc1nccc2c1[nH]c1ccccc12`, in test [1], the Potency result was “inactive”.
Take `O=C(O)CC[N+](=O)[O-]`: the Potency result in test [1] is “inactive”.
As for `CCCN1CCO[C@@H]2c3cc(O)ccc3OC[C@H]21`, the Potency entry in [1] was “inactive”.
With `O=C(O)CCCOc1ccc(Cl)cc1Cl`, the Potency result in test [2] is “inactive”. In addition, the call in [4] and in [7] was inactive. In addition, the max response is 17.8% in [11] and -3.54% (inactive) in test [12]. The activity change % (negative = inhibition) in test [8] is 12.5% (inactive).
With `CC(=O)OCC1=C(C(=O)O)N2C(=O)[C@@H](N)[C@@H]2SC1`, the Potency result in test [9] and in test [13] was “inactive” throughout.
For `C[C@]12CCC(=O)C(O)=C1CC[C@@H]1[C@H]3CCC(=O)[C@@]3(C)CC[C@@H]12`, the Potency entry in test [1] and in test [9] was “inactive” throughout.
Take `NC(=O)CN1CC(O)CC1=O` (stereo not drawn): the Potency entry in test [1], in [9], in [13] and in test [14] was “inactive” in each case.
Turning to `C[C@@H]1[C@H](O)[C@@H](C)C=CC=CCCC=CC=CC=CC=C[C@H](O[C@H]2O[C@@H](C)[C@H](O)[C@@H](N)[C@@H]2O)CC2O[C@](O)(C[C@@H](O)[C@H](O)CC[C@@H](O)C[C@@H](O)C[C@@H](O)CC(=O)O[C@H]1C)C[C@H](O)[C@H]2C(=O)O`, the Potency entry in test [9] is “inactive”.
Take `CC(C)NCC(O)c1ccc([N+](=O)[O-])cc1` (stereo not drawn): in test [9], the Potency entry was “inactive”.
`O=C(O)[C@@H]1CCN1`: the Potency result in [1] is “inactive”.
`COC(=O)c1cncn1C(C)c1ccccc1` (stereo not drawn): the Potency result in [1], in [9], in test [13] and in [14] was “inactive” throughout.
Turning to `C[N+](C)(C)CC(=O)O`, the Potency entry in test [1] and in test [9] was “inactive” throughout.
